Source: PubChem (Emory University Molecular Libraries Screening Center)
The sample as a whole holds a higher share of hits than the screen did.
14-3-3 PPI = modulators of 14-3-3 gamma protein binding, primary screen, biochemical, fluorescence polarization. 14-3-3 protein gamma (Homo sapiens), P61981. FP, 14-3-3gamma / TMR-pS259-Raf peptide binding. inhibition, % at 40 µM. actives 0.19% (n = 160,000); in the data active means inhibition above about 30%;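 further: 0% = protein plus tracer without compound and 100% = blank with tracer alone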
Target sequence (P61981 whole entry, looked up): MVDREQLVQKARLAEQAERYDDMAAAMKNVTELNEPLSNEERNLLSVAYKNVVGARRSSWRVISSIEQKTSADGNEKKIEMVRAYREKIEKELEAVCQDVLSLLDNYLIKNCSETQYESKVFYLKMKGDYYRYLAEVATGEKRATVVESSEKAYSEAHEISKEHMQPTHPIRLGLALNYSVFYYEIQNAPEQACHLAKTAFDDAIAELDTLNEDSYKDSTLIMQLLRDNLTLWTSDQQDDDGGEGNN
The depositor's hits bear a star; + = active, no number.

SMILES | 14-3-3 PPI
CCNc1cccc2c1C(=O)N(C)C2=O | -15
CC(=O)NC(=O)c1cc2c(ccc3ccccc32)oc1=Nc1ccc(C#N)cc1 | -7
c1ccc(CNc2ncnc3ccccc23)cc1 | -5
Cc1ccccc1Nc1ccc2noc3c2c1C(=O)c1ccccc1-3 | -223
COc1cccc(Oc2coc3c(CN4CCOCC4)c(O)ccc3c2=O)c1 | -1
COc1ccc(N2CCN(CCNC(=O)c3cccn4c(=O)c5cc6ccccc6cc5nc34)CC2)cc1 | 179*
CCCCNc1ncc2cc3ccccc3nc2c1C#N | 90*
CCc1cccc(N=Cc2c(O)c(C(=O)Nc3ccccc3)cc3ccccc23)c1 | 6
CCOc1cc(C2C3=C(CCCC3=O)N(CC)C3=C2C(=O)CCC3)cc(Br)c1O | 41*
CCn1c(CSc2nnc3ccccn23)nc2cc(C(=O)O)ccc21 | 139*
CC(C)(C)P1(=O)OCc2ccccc2CO1 | -7
CCOC(=O)c1cnc2c(C#N)cnn2c1C | 141*
CCCSc1nnc2c(n1)OC(c1ccncc1)Nc1ccccc1-2 (stereo unspecified) | -9
CCNC(=O)CN(c1cccc(C)c1C)S(=O)(=O)c1ccccc1 | 11
O=C(NCc1ccc(F)cc1)c1cc(-c2ccc3c(c2)OCO3)on1 | -3
Cc1ccc(CN2C(=O)C3C(c4ccc(C)cc4)OC4(C(=O)c5ccccc5C4=O)C3C2=O)cc1 (stereo unspecified) | 3
CCOC(=O)CNC(=O)CSc1nc(-c2cccs2)nc2c1c(=O)n(C)c(=O)n2C | -2
CCOC(=O)C1=C(N)Oc2cc(O)ccc2C1c1cccnc1 (stereo unspecified) | -12
COc1ccc(-c2c(C(F)(F)F)oc3cc(O)ccc3c2=O)cc1OC | 2
CN(C(=O)c1ccc2c(c1N)C(=O)c1ccccc1C2=O)c1ccccc1 | 132*
CC(=O)NC(=O)c1cc2cc(Br)ccc2oc1=Nc1ccc(C)cc1 | 12
O=C(NC(=O)N1CCN(c2ccccc2F)CC1)c1ccccc1 | 2
CN1c2ccccc2C(C)(C)C12C=Nc1c(ccc3ccccc13)O2 (stereo unspecified) | 84*
O=C1CN(CCc2ccccc2)CC(=O)N1CCc1ccccc1 | 166*
Cc1cccc(N2C(=O)C3C(c4cc(Br)ccc4O)NC(C)(C(=O)O)C3C2=O)c1 (stereo unspecified) | 3
SMILES | 14-3-3 PPI
Cc1ccc(NS(=O)(=O)c2ccc(N)cc2)nc1 | 6
C=CCSc1nnc2c(n1)OC(C)(C)Nc1ccc(Br)cc1-2 | 112*
O=C(COc1ccc([N+](=O)[O-])cc1)Nc1ccccn1 | -13
COc1cccc(CNC(=O)c2ccc(CNS(=O)(=O)c3ccc(C)cc3)cc2)c1 | 34*
Cc1cccc(-c2nc3ccccc3c(=O)[nH]2)c1 | -47
CCC1Oc2ccc(Cl)cc2N(C(C)C(=O)NC2CCCC(C)C2C)C1=O (stereo unspecified) | 1
CCOC(=O)C1=C(C)NC(C)=C(C(=O)OCC)C1c1ccc(-c2ccccc2Cl)o1 | -19
CS(=O)(=O)Nc1ccc(C2=NN(S(C)(=O)=O)C(c3ccccc3F)C2)cc1 (stereo unspecified) | -228
CCCCNC(=O)c1sc2ncnc(N(C)c3ccccc3)c2c1C | -5
CCCCOc1ccc(-c2nc(NC(=O)CC)c3c(=O)oc4ccccc4c3n2)cc1 | -8
CCOc1cc(C2C3=C(CCCC3=O)N(CC)C3=C2C(=O)CCC3)ccc1O | 5
CCSc1nnc2c(n1)OC(c1ccc(N(CC)CC)cc1)Nc1ccccc1-2 (stereo unspecified) | 39*
COc1ccc(C)cc1NC(=O)CCN1CCCC1 | 1
Cc1ccc(NC(=O)CSc2nc3ccccc3c(=O)n2C2CCCC2)cc1Cl | -2
Cc1ccc(S(=O)(=O)N2CCN(C(C)CCc3ccccc3)CC2)cc1 (stereo unspecified) | 2
COc1ccc(Nc2cc(C)nc3ccccc23)cc1 | 38*
O=C1c2ccccc2C(=O)N1c1ccc(Cl)c([N+](=O)[O-])c1 | -18
COc1ccc(C2CC(c3ccc(Br)s3)Nc3ncnn32)cc1OC (stereo unspecified) | -13
Cc1ccc(C2=NN(CC(=O)N3CCN(c4cc(Cl)ccc4C)CC3)C(=O)CC2)cc1 | -13
CCOC(=O)c1cnc2c(C#N)cnn2c1-c1ccccc1 | 0
CC1C(O)CCN(C)C1C (stereo unspecified) | -10
O=C1Nc2cc(C(=O)N3CCOCC3)ccc2SC1N1CCCC1 (stereo unspecified) | -6
COc1ccc(N2CCN(CCNC(=O)c3cccn4c(=O)c5ccc(Cl)cc5nc34)CC2)cc1 | -10
Nc1c(C(=O)NCc2ccco2)nnn1-c1cccc(C(F)(F)F)c1 | -3
CCN1CCN(Cc2c(O)c(Cl)cc3c(C)cc(=O)oc23)CC1 | 17
SMILES | 14-3-3 PPI
COCCN1C(=O)c2ccccc2C(C(=O)Nc2cccc(SC)c2)C1c1c[nH]c2ccccc12 (stereo unspecified) | 8
CCC(CC)N1CCN(Cc2ccco2)CC1 | 3
CCOC(=O)Cc1c(C)nc2c(C#N)cnn2c1C | -4
COc1ccc(C2C(C(=O)OC3CCCC3)=C(C)NC3=C2C(=O)CCC3)cc1O (stereo unspecified) | 17
O=C(Oc1ccc(C2CCCCC2)cc1)c1ccccc1F | 31*
Cc1cc2c(N)cccc2nn1 | 44*
COC(=O)CCCCCNc1ccc(C(=O)OC)cc1N | -12
Cc1sc2c(c1C)c(=O)n(-c1ccc(F)cc1)c(=O)n2Cc1cccc([N+](=O)[O-])c1 | 3
NC(=O)c1c(NC(=O)c2ccc(Br)cc2)sc2c1CCCC2 | -2
CC(C)C1=CC23CCC4C(C)(C(=O)O)CCCC4(C)C2CC1C1C(=O)N(c2ccc(O)cc2)C(=O)C13 (stereo unspecified) | -24
Nc1ccc(C(=O)Nc2ccc(N)cc2N)cc1 | -33
C=CCNc1ccc2c3c(cccc13)C(=O)N(C)C2=O | 4
NC(=O)c1cc2c(ccc3ccccc32)oc1=Nc1ccccc1F | -7
CCN(CC)c1ccc(C2Nc3ccc4ncccc4c3C3=C2C(=O)CCC3)cc1 (stereo unspecified) | 1
CCc1ccc(C2Nc3ccc(Br)cc3-c3nnc(SC)nc3O2)cc1 (stereo unspecified) | 0
Cc1cc([N+](=O)[O-])ccc1NC(=O)c1ccc(F)cc1 | 4
O=C1C2C3CCC(C3)C2C(=O)N1c1cc(Cl)ccc1O (stereo unspecified) | -20
CCOc1ccccc1-n1c(SCC(N)=O)nnc1-c1cccnc1 | 2
O=C(NCc1cccnc1)c1cc2nc(-c3cccs3)cc(C(F)(F)Cl)n2n1 | 39*
O=C1c2cccc3c(NCCO)ccc(c23)C(=O)N1c1ccccc1 | 196*
COc1ccc(-c2csc(NC(=O)c3ccc(Br)s3)n2)cc1OC | -10
COCCOC(=O)C1=C(N)OC2=C(C(=O)CC(C)(C)C2)C1c1ccccc1[N+](=O)[O-] (stereo unspecified) | 1
COc1ccc(C(=O)N2CCCCC2)cc1S(=O)(=O)N1CCOCC1 | 1
Cc1cccc(NC(=O)CCN2C(=S)NC(C)(C)CC2C)c1C (stereo unspecified) | 4
CC1Cc2nc(SCC(=O)Nc3ccc4c(c3)OCCO4)n(Cc3ccccc3)c(=O)c2S1 (stereo unspecified) | -7
